Pf Dd2 inh = Plasmodium falciparum Dd2 growth inhibition; Potency, µM (series often up to 28.9 µM), without a hit: at the highest dose activity, negative = inhibition, usual class: inhibitors; 120,000 tested, 4.3% active; P. falciparum Dd2 growth, SYBR Green, 72 h; active means well fitted inhibition curve with a large enough effect;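 further: plate controls were DMSO vehicle for no effect and reference drug for full effect; nearly all actives have a fitted effect of over 65% in size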
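Readout: SYBR Green fluorescence, 485 nm excitation, 535 nm emission, after ~16 h lysis at 37C. Before that, Dd2-infected red cells (2.5% hematocrit) grew 72 h with compound, 29 uM top final concentration.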
* hit, by the source's call; [ ] = dose if it differs, or a comment. The sample as a whole holds a higher share of hits than the screen did. Potency means the concentration at half of the fitted maximal effect.

`O=C(c1cc(F)ccc1F)N1CCC(Cc2nc(-c3ccccc3)no2)CC1` gave Pf Dd2 inh inactive.
O=C(c1ccco1)N(Cc1cccnc1)c1nc2c(F)cc(F)cc2s1 was read as Pf Dd2 inh inactive.
O=c1c2c(n(Cc3cccnc3)n1-c1ccccc1)CN(Cc1ccc(O)cc1)CC2 was read as Pf Dd2 inh 2%[44.1 µM].
CC(C)N1C[C@H](O)C[C@H]1c1nnc2n1CCN(C(=O)Cc1cccc(F)c1)CC2 was read as Pf Dd2 inh -14%.
For CC(C)C[C@@H]1N[C@H](C(=O)N2CCC(NC(=O)c3ccccc3)CC2)Cc2c[nH]c3cccc1c23 the results were Pf Dd2 inh 10µM*.
`CCc1ccc(C(=O)c2cn(CC(=O)Nc3ccc(OC)cc3OC)c3ccc(CC)cc3c2=O)cc1` gave Pf Dd2 inh inactive.
O=C(NC[C@H]1O[C@H](Cc2cc(-c3ccccn3)on2)CC[C@@H]1O)Nc1ccccc1 was read as Pf Dd2 inh -20%[44.1 µM].
For Cc1cc(S(=O)(=O)N2C[C@@H](F)C[C@H]2C(=O)N2CCc3ccccc3C2)ccc1F the results were Pf Dd2 inh 37%.
For O=C1C(N2CCN(S(=O)(=O)c3ccc(Cl)cc3)CC2)CCN1CCc1ccccc1 (stereo not drawn) the results were Pf Dd2 inh inactive.
`CC(=O)N1CCC2(CC1)OC(=O)N(Cc1ccccc1F)C2(C)c1ccccc1` (stereo not drawn) gave Pf Dd2 inh inactive.
For COc1cc(Br)c(/C=C(\C#N)c2nc3ccccc3[nH]2)cc1OC the results were Pf Dd2 inh -12%.
CCOc1ccc(NC(=O)Cn2cc(C(=O)c3ccc(OC)cc3)c(=O)c3cc4c(cc32)OCO4)cc1 was read as Pf Dd2 inh 4%.
COC(=O)[C@@H](C)NC(=O)[C@H]1CN(C(=O)c2cccnc2)CCN1C(C)=O was read as Pf Dd2 inh 12%[44.1 µM].
Screening Cc1nc(NC(=O)Cn2nc3c(cc2=O)CCCC3)sc1C returned Pf Dd2 inh -12%.
For CCC(C)NC(=O)CN1CN(c2ccccc2)C2(CCN(C(=O)c3cccc(OC)c3)CC2)C1=O (stereo not drawn) the results were Pf Dd2 inh -15%.
Screening CCCCN(CC)CCNC(=O)c1cc2c(=O)[nH]c3ccccc3c2n1C returned Pf Dd2 inh inactive.
For Cc1ccccc1Nc1c(-c2ccccc2O)nc2sccn12 the results were Pf Dd2 inh inactive.
`CC(=O)N1CCc2c(sc3c2c(=O)n(-c2cccc(Cl)c2)c(=O)n3Cc2ccc(F)cc2Cl)C1` gave Pf Dd2 inh 11µM*.
COc1ccccc1-c1noc(-c2nnn3c2COC(c2ccc(F)cc2)C3)n1 (stereo not drawn) was read as Pf Dd2 inh inactive.
Cc1ccc(CNC(=O)N2CCCCCCN(C)C(=O)[C@@H]3CCC[C@@H]32)cc1 was read as Pf Dd2 inh -10%.
Cc1c(CN(C)C(=O)CC2C(=O)NCCN2CC(C)(C)C)[nH]c2ccccc12 (stereo not drawn) was read as Pf Dd2 inh -3%.
Screening O=C(Cn1ncc2c3ccccc3n(Cc3ccccc3F)c2c1=O)N1CCCCCC1 returned Pf Dd2 inh 10µM*.
`CCn1cc(S(=O)(=O)c2cc(C)cc(C)c2)c(=O)c2cc(F)c(N3CCC(C)CC3)cc21` gave Pf Dd2 inh inactive.
`CC(C)OCCCNC(=O)c1ccc(CSc2nc3cccnc3n2Cc2ccccc2)cc1` gave Pf Dd2 inh inactive.
Screening O=C(O)c1ccc(CN2CC[C@H](c3nnc(-c4cccnc4)o3)C2)cc1 returned Pf Dd2 inh -5%[44.1 µM].
Screening O=C(c1ccccc1)N1CCC(N2CCCC2=O)CC1 returned Pf Dd2 inh -1%[44.1 µM].
Screening COc1ccc(C(=O)Nc2cnc(-c3ccc(Cl)cc3)nc2)cc1 returned Pf Dd2 inh inactive.
C=CCCC(CN1CCSCC1)Oc1nccc(C)n1 (stereo not drawn) was read as Pf Dd2 inh -16%.
O=C(c1cccc(Cl)c1)N1CCC(N(Cc2ccccc2)C2CCOCC2)CC1 was read as Pf Dd2 inh 5µM*.
Screening COc1ccc(C(=O)N2CCC(C(NC(=O)c3cccc(OC)c3)C(=O)N3CCCC3)CC2)cc1 (stereo not drawn) returned Pf Dd2 inh inactive.
`C=CCn1cc2c3c(cccc31)[C@H](CC(C)C)N[C@H](C(=O)N1CCOCC1)C2` gave Pf Dd2 inh inactive.
Screening CCOc1ccccc1C(=O)N1CCN(CCc2ccccn2)CC1 returned Pf Dd2 inh 4µM*.
CCC1c2nccn2CCCN1C(=O)CCn1cccn1 (stereo not drawn) was read as Pf Dd2 inh -8%.
`O=C1CC(c2c(Cl)cccc2Cl)c2c(ccc3ccccc23)N1` (stereo not drawn) gave Pf Dd2 inh inactive.
Cc1cccc(NC(=O)CSc2nc(-c3ccccc3Cl)nc3c2Cc2c(CO)cnc(C)c2O3)c1C was read as Pf Dd2 inh -1%.
For O=Cc1cccc(-c2cccc(C(F)(F)F)c2)c1 the results were Pf Dd2 inh inactive.
For Cc1ccc(Cl)cc1NC(c1ccc(F)cc1)c1nnc(-c2ccccc2)o1 (stereo not drawn) the results were Pf Dd2 inh 13µM*.
For O=C1[C@@H]2C[C@@H](CN2C2COC2)Oc2ccccc2N1Cc1ccc(OC(F)(F)F)cc1 the results were Pf Dd2 inh inactive.
Screening COc1ccccc1Cn1cc(C(=O)c2ccccc2)c(=O)c2cc(OC)c(OC)cc21 returned Pf Dd2 inh 2.5µM*.
For O=C(O)CCCC(=O)N1Cc2ccccc2CC2(CCCCN2CCc2ccccc2)C1 (stereo not drawn) the results were Pf Dd2 inh -20%.
`Cc1cccc(CN2C(=O)c3ccccc3S(=O)(=O)c3ccc(C(=O)NC4CCCCC4)cc32)c1` gave Pf Dd2 inh -4%.
CN1CCN(c2nc3c(S(=O)(=O)c4ccccc4)nnn3c3ccsc23)CC1 was read as Pf Dd2 inh 11%.
`CCc1ccc(Oc2c(C(F)(F)F)oc3c(CN4CCN(C)CC4)c(O)ccc3c2=O)cc1` gave Pf Dd2 inh 0.28µM*.
Cc1cc(F)ccc1NC(=O)Cn1nc(N2CCN(c3ccccc3)CC2)ccc1=O was read as Pf Dd2 inh 9%.
For O=[S+]1([O-])NCC2(CCN(CC3CCOCC3)CC2)Oc2ncccc21 the results were Pf Dd2 inh 3%.
O=C(Nc1ccc(F)cc1F)c1cc2ccc3cccnc3c2[nH]1 was read as Pf Dd2 inh 25%.
`CN1CCN(C(=O)N2CCCC(CNS(=O)(=O)c3cccs3)C2)CC1` (stereo not drawn) gave Pf Dd2 inh -11%.
N#Cc1cccc(-c2ccnc(N[C@H]3CO[C@H]4[C@@H]3OC[C@@H]4NC(=O)c3cccs3)n2)c1 was read as Pf Dd2 inh inactive.
For CN1C(=O)C2(CCN(Cc3ccccc3)C2)c2ccccc21 (stereo not drawn) the results were Pf Dd2 inh -15%[44.1 µM].
`O=C(NC[C@H]1O[C@H](Cc2cc(-c3ccccc3)on2)CC[C@@H]1O)c1ccncc1` gave Pf Dd2 inh -10%[44.1 µM].
For COCc1nc(C2CCCN(C(=O)c3cccc(OC)c3OC)C2)no1 (stereo not drawn) the results were Pf Dd2 inh 8%.
COc1ccc(OCC(=O)Nc2cc(-c3nc4ccccc4s3)ccc2C)cc1 was read as Pf Dd2 inh 3%.
Screening COCCN1CCCN(C(=O)C2CCCCC2)c2ccccc21 returned Pf Dd2 inh inactive.
For Cc1cc(C2CC(C(=O)NCc3ccco3)CN(C(=O)c3ccccc3)C2)ccc1F (stereo not drawn) the results were Pf Dd2 inh -5%.
